Experimental data from the supplement of paper PMC6555819.

Tests used:
Experiment in all cases: PBM binding z-score (relative to random genomic background probes); higher = stronger binding; sequences stand for … in GC…GCGATTGACAGCGTAGAATGAAGG
[1] = tested on: FXR:RXRa (NR concentration 270 nM, RXRa partner concentration 90 nM)
How it was run: (§1)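 Random background probes are the reference for binding z-scores. These scores derive from regression-normalized fluorescence on custom Agilent 4×180K protein-binding microarrays incubated 1 h with ligand-free nuclear receptor dimers. Binding was detected with antibodies against each partner (one per run).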

[2] = tested on: LXRa:RXRa (NR concentration 270 nM, RXRa partner concentration 90 nM)
How it was run: as §1

[3] = tested on: LXRa homodimer (NR concentration 270 nM)
How it was run: as §1

[4] = tested on: LXRb:RXRa (NR concentration 270 nM, RXRa partner concentration 90 nM)
How it was run: as §1

[5] = tested on: LXRb homodimer (NR concentration 270 nM)
How it was run: as §1

[6] = tested on: PPARa:RXRa (NR concentration 270 nM, RXRa partner concentration 90 nM)
How it was run: as §1

[7] = tested on: PPARg:RXRa (NR concentration 180 nM, RXRa partner concentration 90 nM)
How it was run: as §1

[8] = tested on: PPARg:RXRa 270nM:90nM, anti-RXR (NR concentration 270 nM, RXRa partner concentration 90 nM)
How it was run: as §1

[9] = tested on: PPARg:RXRa 30nM:10nM, anti-RXR (NR concentration 30 nM, RXRa partner concentration 10 nM)
How it was run: as §1

[10] = tested on: PPARg:RXRa 90nM:30nM, anti-RXR (NR concentration 90 nM, RXRa partner concentration 30 nM)
How it was run: as §1

[11] = tested on: PPARg:RXRa DBDmut IVT, anti-RXR (DBD mutation: RXRa K156A/R161A, NR concentration 270 nM, RXRa partner concentration 90 nM)
How it was run: as §1

[12] = tested on: PPARg:RXRa IVT, anti-PPARg (NR concentration 270 nM, RXRa partner concentration 90 nM)
How it was run: as §1

[13] = tested on: PPARg DBDmut:RXRa IVT, anti-PPARg (DBD mutation: PPARg1 K132A/R137A, NR concentration 270 nM, RXRa partner concentration 90 nM)
How it was run: as §1

[14] = tested on: PPARg DBDmut IVT, anti-PPARg (DBD mutation: PPARg1 K132A/R137A, NR concentration 270 nM)
How it was run: as §1

[15] = tested on: PPARg homodimer (NR concentration 180 nM)
How it was run: as §1

[16] = tested on: PXR:RXRa (NR concentration 270 nM, RXRa partner concentration 90 nM)
How it was run: as §1

[17] = tested on: PXR homodimer (NR concentration 270 nM)
How it was run: as §1

[18] = tested on: RARa:RXR (NR concentration 270 nM, RXRa partner concentration 90 nM)
How it was run: as §1

[19] = tested on: RARa homodimer (NR concentration 270 nM)
How it was run: as §1

[20] = tested on: RARb:RXRa (NR concentration 270 nM, RXRa partner concentration 90 nM)
How it was run: as §1

Row | Sequence | PBM binding z-score [1] | PBM binding z-score [2] | PBM binding z-score [3] | PBM binding z-score [4] | PBM binding z-score [5] | PBM binding z-score [6] | PBM binding z-score [7] | PBM binding z-score [8] | PBM binding z-score [9] | PBM binding z-score [10] | PBM binding z-score [11] | PBM binding z-score [12] | PBM binding z-score [13] | PBM binding z-score [14] | PBM binding z-score [15] | PBM binding z-score [16] | PBM binding z-score [17] | PBM binding z-score [18] | PBM binding z-score [19] | PBM binding z-score [20]
1 | CCTAGTTGGTCAGGAGTTCACACACCGGATATGA | 1.64 | 2.22 | 1.92 | 1.85 | 0.3 | 2.2 | 1.24 | 1.95 | 0.752 | 1.49 | 1.01 | 1.1 | 0.396 | 0.284 | 2.47 | 3.66 | 3.68 | 2.36 | 1.42 | 2.39
2 | CGAACTAGTTCATTGACAGGACAGTGAATAGTAA | 0.24 | 0.585 | 0.0589 | 0.212 | -0.317 | 0.375 | 0.284 | 0.0577 | -0.0865 | -0.122 | 0.941 | 0.504 | 0.647 | 0.333 | 0.0581 | 1.09 | 0.739 | 0.372 | 0.437 | 1.25
3 | TCTAGTTGGTCAAAGGTGACACACTCGAAATGCG | 1.46 | 1.67 | 0.489 | 2.08 | 0.376 | 4.71 | 8.48 | 8.54 | 8.19 | 8.69 | 3.81 | 4.76 | 1.03 | 1.64 | 2.13 | 2.14 | 0.548 | 2.88 | 1.33 | 2.38
4 | TCTGCTAGGTCAGTTGGTCTGCTAACGAGCTGCC | 0.643 | 0.261 | -0.897 | -0.119 | 0.334 | 0.9 | -0.466 | 1.02 | 0.751 | 1.14 | 2.62 | 2.53 | 0.337 | -0.177 | -0.432 | -0.155 | -1.02 | 0.136 | -1.16 | 3.25
5 | CTCGAAAGGTCGGTTGAGGTGAGTTTACGGATAA | 2.83 | 1.88 | 0.32 | 1.63 | -0.184 | 2.69 | -9.87e-05 | 1.12 | 0.0415 | 0.508 | 1.08 | 0.924 | -0.565 | -0.36 | 0.854 | 3.83 | 0.588 | 2.16 | -0.143 | 3.09
6 | CCTGCTAGGTCATGGACAGCTAATCTACAGTATG | 3.61 | 2.77 | -0.434 | 1.75 | -0.251 | 3.61 | 2.53 | 2.8 | 0.906 | 1.75 | 4.72 | 3.72 | 0.434 | 0.0292 | 0.812 | 1.4 | -0.443 | 2.53 | 0.184 | 3.84
7 | ATTATTAGTTGACTTAGGGCAACCGATACGACGC | 0.735 | 0.64 | 1.16 | 0.949 | 1.32 | 0.727 | 1.09 | 0.586 | 0.719 | 0.975 | 0.113 | 0.899 | 2.01 | 2.21 | 2.16 | 1.14 | 1.53 | 0.95 | 2.43 | 1.12
8 | CGACCTAGGTCATTGACAGGACAGTGAATAGTAA | 5.8 | 4.01 | 0.717 | 2.75 | 0.226 | 4.18 | 3.67 | 3.24 | 0.782 | 2.01 | 3.78 | 3.8 | 0.789 | 0.214 | 2.3 | 1.99 | -0.114 | 3.08 | 0.169 | 3.9
9 | ACTAGCAGGCCATGTTTGGGTCACTCAAACAAAG | 0.27 | -0.058 | -0.283 | 0.735 | -0.846 | 1.31 | 0.145 | 0.304 | -0.51 | -0.31 | 0.691 | 1.13 | -0.241 | -1.08 | 0.0761 | 0.404 | -0.559 | 1.37 | -0.914 | 1.72
10 | AATCAAAGTTCACTAGGTAACGTAAGATTCAGCT | 4.99 | 5.49 | 4.91 | 3.21 | 1.43 | 4.48 | 5.39 | 4.91 | 2.47 | 3.92 | 2.41 | 4.17 | 1.22 | 1.64 | 2.31 | 3.75 | 2 | 2.5 | 1.15 | 4.72
11 | ATATGTAGGTTACATCCGGGGCATTCAGGCTATG | 0.427 | 2.23 | 0.412 | 1.16 | 1.07 | 3.19 | 5.17 | 4.28 | 1.77 | 3.18 | 7.46 | 7.35 | 2.05 | 1.15 | 0.96 | 1.14 | 0.659 | 0.992 | 0.476 | 1.26
12 | CCTTACGGGTCACTGACAGGTGATAGCATTTGGA | 6.8 | 5.19 | 0.411 | 4.32 | -0.315 | 5.68 | 4.86 | 4.97 | 1.83 | 4 | 3.73 | 3.99 | 0.64 | -0.737 | 2.47 | 4.3 | 0.473 | 5.06 | 0.945 | 4.15
13 | CCTATTCGTTGACCATAAGGGCAACCGAAGCTCG | 0.737 | 0.584 | 0.874 | 0.578 | 1.19 | 0.766 | 0.4 | 0.418 | 0.115 | 0.223 | 0.434 | 0.637 | 0.0621 | 0.266 | 1.7 | 0.841 | 0.82 | 1.41 | 1.43 | 1.82
14 | TCATATAGGTAAAAGTTGAAAGTCGGTGTGGTAA | 1.54 | 1.21 | 0.41 | 1.21 | -0.0163 | 4.24 | 7.51 | 7.35 | 7.31 | 8.17 | 4.15 | 3.58 | 0.876 | 1.75 | 1.63 | 0.929 | 0.491 | 1.56 | 1.48 | 1.04
